# In PubChem BioAssay (Tox21):
# Inconclusive results are not listed. A call without a number means that no potency is given here. Activity calls are given as the source filed them. The call rests on the fitted dose curve; in most records, active means well fitted curve in the direction sought with a large enough effect in the repeat runs; inconclusive means weak or mixed curves; inactive means no such curve, though single readings can be large; an effect the other way counts as inactive or inconclusive.
# Assays:
# [1] = biological target: Cytochrome P450 2D6 (Homo sapiens) (UniProt P10635); test: Cytochrome P450 Family 2 Subfamily D Member 6 (CYP2D6) small molecule antagonists: luciferase reporter qHTS assay (AID 1671196); conditions: P450-Glo CYP2D6 enzyme assay, luciferin luminescence, 1 h; series mostly up to 115 µM; further: nearly all actives have a fitted effect of over 50% in size
# Cytochrome P450 2D6 (Homo sapiens), sequence (P10635 whole entry, looked up): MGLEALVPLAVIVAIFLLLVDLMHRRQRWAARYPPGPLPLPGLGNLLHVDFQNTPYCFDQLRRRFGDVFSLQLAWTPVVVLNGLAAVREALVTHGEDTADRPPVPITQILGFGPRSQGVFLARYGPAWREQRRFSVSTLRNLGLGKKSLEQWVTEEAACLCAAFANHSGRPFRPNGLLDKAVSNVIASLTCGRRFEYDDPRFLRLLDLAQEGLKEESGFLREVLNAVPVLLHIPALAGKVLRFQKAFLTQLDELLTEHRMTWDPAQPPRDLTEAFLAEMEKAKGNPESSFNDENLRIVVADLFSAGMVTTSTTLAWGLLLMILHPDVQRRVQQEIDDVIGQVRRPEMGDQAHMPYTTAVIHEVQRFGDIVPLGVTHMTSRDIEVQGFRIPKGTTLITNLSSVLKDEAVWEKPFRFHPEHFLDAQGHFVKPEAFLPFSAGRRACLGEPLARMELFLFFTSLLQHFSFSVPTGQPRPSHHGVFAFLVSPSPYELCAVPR
# In short: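 Chemicals tested for interference with CYP2D6 activity; proluciferin substrate, NADPH regeneration, 1 h at room temperature, luminescent detection.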
# [2] = biological target: Cytochrome P450 2C9 (Homo sapiens) (UniProt P11712); test: Cytochrome P450 Family 2 Subfamily C Member 9 (CYP2C9) small molecule antagonists: luciferase reporter qHTS assay (AID 1671198); conditions: P450-Glo CYP2C9 enzyme assay, luciferin luminescence; series mostly up to 115 µM; further: nearly all actives have a fitted effect of over 50% in size
# Cytochrome P450 2C9 (Homo sapiens), sequence (P11712 whole entry, looked up): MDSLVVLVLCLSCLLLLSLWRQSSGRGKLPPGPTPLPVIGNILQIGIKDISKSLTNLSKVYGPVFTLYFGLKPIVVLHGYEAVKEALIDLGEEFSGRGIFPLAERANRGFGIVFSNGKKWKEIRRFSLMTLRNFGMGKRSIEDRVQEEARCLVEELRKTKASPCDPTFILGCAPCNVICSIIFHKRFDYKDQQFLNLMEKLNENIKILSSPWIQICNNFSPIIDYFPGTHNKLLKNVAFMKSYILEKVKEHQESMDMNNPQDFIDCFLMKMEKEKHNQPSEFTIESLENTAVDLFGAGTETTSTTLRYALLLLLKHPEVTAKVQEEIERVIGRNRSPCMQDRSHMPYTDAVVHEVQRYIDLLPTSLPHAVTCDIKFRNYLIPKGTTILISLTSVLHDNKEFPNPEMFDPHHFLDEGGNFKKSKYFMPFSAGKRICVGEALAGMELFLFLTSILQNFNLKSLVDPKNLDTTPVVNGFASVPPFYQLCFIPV
# In short: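 Enzyme-substrate mix preincubated with compound 10 min at room temperature; reaction started with NADPH regeneration solution, 1 h 37C. Luminescent luciferin product read after 20 min detection reagent.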
# [3] = biological target: Cytochrome P450 1A2 (Homo sapiens) (UniProt P05177); test: Cytochrome P450 Family 1 Subfamily A Member 2 (CYP1A2) small molecule antagonists: luciferase reporter qHTS assay (AID 1671199); conditions: P450-Glo CYP1A2 enzyme, luciferin luminescence, 1 h; series mostly up to 53 µM; further: nearly all actives have a fitted effect of over 50% in size
# Cytochrome P450 1A2 (Homo sapiens), sequence (P05177 whole entry, looked up): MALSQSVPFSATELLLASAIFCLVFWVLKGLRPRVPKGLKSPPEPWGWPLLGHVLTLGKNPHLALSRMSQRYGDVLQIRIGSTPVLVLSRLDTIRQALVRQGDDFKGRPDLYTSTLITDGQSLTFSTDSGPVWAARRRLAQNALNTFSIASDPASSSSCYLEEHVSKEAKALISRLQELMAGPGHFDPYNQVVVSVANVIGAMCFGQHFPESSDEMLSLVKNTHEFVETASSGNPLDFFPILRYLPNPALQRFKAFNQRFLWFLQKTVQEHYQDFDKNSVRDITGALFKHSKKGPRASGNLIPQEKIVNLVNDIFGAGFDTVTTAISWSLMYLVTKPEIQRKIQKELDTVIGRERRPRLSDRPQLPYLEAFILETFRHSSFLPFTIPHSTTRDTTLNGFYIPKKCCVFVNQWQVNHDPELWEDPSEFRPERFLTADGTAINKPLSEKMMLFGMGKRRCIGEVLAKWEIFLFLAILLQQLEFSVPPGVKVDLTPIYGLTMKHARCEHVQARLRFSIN
# In short: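 Read-out is luminescence from luciferin detection reagent (20 min) proportional to CYP1A2 activity; compounds in DMSO preincubated 10 min with enzyme and proluciferin substrate, then NADPH regeneration solution, 1 h, room temperature.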
# [4] = biological target: Voltage-gated inwardly rectifying potassium channel KCNH2 (Homo sapiens) (UniProt Q12809); test: Human Ether-a-go-go-Related Gene (hERG) channel small molecule antagonists: fluorescence cell-based qHTS assay (AID 1671200); conditions: hERG-U2OS cells, FluxOR thallium flux fluorescence; series mostly up to 76.8 µM; further: nearly all actives have a fitted effect of over 50% in size
# Voltage-gated inwardly rectifying potassium channel KCNH2 (Homo sapiens), sequence (Q12809 whole entry, looked up): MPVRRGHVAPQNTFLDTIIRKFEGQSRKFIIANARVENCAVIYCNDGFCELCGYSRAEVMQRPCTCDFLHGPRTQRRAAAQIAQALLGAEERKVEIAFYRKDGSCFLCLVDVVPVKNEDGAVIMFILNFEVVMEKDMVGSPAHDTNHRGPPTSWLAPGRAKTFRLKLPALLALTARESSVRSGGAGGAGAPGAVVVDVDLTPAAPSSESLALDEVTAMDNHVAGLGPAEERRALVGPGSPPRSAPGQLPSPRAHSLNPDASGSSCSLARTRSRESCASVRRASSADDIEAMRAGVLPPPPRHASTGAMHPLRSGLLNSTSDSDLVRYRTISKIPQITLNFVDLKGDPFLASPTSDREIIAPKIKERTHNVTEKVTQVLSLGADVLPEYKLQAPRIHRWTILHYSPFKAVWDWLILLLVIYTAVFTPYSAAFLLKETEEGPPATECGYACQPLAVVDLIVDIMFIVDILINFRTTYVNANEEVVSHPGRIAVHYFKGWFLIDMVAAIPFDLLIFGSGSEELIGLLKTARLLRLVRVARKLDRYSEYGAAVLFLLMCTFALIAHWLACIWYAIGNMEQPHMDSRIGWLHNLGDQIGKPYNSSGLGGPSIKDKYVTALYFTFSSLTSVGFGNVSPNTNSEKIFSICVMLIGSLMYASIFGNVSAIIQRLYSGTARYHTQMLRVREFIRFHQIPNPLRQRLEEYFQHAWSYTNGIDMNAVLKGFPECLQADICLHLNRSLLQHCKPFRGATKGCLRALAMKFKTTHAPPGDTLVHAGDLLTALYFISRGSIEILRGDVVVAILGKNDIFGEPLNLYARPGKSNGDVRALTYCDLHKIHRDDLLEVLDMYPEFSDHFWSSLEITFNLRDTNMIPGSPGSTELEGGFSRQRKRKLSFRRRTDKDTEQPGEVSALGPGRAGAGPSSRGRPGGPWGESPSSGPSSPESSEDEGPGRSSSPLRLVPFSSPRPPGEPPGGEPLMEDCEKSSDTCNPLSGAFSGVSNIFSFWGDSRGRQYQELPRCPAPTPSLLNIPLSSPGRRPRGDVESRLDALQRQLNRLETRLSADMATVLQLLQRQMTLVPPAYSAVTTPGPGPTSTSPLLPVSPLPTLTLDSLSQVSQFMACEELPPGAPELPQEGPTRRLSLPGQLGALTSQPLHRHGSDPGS
# In short: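 Read-out: thallium influx as a surrogate for potassium, tracked as fluorescence (480 nm ex/540 nm em) every second for 2 min after Stimulus Buffer addition in dye-loaded hERG-U2OS cells.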
# [5] = biological target: Cytochrome P450 3A4 (Homo sapiens) (UniProt P08684); test: Cytochrome P450 Family 3 Subfamily A Member 4 (CYP3A4) small molecule antagonists: luciferase reporter qHTS assay (AID 1671201); conditions: P450-Glo CYP3A4 enzyme, luciferin luminescence, 1 h; series mostly up to 115 µM; further: nearly all actives have a fitted effect of over 50% in size
# Cytochrome P450 3A4 (Homo sapiens), sequence (P08684 whole entry, looked up): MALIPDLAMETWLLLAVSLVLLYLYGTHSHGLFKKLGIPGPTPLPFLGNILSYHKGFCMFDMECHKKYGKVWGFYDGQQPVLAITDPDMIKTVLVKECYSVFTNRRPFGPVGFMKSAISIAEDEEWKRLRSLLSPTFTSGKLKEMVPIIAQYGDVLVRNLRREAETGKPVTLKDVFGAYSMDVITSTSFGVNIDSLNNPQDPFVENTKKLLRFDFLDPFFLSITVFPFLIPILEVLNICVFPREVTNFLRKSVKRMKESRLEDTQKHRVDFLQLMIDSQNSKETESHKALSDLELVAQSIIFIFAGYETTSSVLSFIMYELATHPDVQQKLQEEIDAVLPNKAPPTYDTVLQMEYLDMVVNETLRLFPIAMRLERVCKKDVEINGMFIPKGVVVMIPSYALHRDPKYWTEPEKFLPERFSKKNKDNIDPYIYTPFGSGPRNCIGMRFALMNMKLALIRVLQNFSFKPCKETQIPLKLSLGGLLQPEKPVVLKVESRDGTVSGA
# In short: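 Luminescent readout (RLU) proportional to CYP3A4 activity, from luciferin generated off a proluciferin substrate. Enzyme–substrate mix plus compound 10 min at room temp, NADPH regeneration 1 h, detection reagent 20 min.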
# [6] = biological target: Cytochrome P450 2C19 (Homo sapiens) (UniProt P33261); test: Cytochrome P450 Family 2 Subfamily C Member 19 (CYP2C19) small molecule antagonists: luciferase reporter qHTS assay (AID 1671197); conditions: P450-Glo CYP2C19 enzyme, luciferin luminescence, 1 h; series mostly up to 52.9 µM; further: nearly all actives have a fitted effect of over 65% in size
# Cytochrome P450 2C19 (Homo sapiens), sequence (P33261 whole entry, looked up): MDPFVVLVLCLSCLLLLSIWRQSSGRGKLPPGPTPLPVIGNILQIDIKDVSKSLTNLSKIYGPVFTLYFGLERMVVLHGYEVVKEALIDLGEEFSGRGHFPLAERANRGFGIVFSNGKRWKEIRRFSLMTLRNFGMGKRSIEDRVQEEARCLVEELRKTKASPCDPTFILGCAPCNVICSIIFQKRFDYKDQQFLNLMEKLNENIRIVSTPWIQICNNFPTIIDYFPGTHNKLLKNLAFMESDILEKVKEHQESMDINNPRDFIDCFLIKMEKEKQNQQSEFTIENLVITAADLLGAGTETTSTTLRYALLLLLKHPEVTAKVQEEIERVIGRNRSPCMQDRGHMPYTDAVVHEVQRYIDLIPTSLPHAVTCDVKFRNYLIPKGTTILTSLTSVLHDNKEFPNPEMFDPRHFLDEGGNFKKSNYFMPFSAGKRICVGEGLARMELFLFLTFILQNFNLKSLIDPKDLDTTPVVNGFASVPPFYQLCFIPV
# In short: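 Light output is proportional to CYP2C19 activity: proluciferin substrate is converted to luciferin, then detected by a luciferin detection reagent that also stops the 1 h, 37C NADPH-driven reaction. Ketoconazole serves as positive control.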
# Potency means the concentration at half of the fitted maximal effect.
Structure (SMILES),Potency [1],Potency [2],Potency [3],Potency [4],Potency [5],Potency [6]
O=c1[nH]ncc2ccccc12,inactive,inactive,inactive,inactive,inactive,
O=C(Nc1cccc2c(=O)cc(-c3nn[nH]n3)oc12)c1ccc(OCCCCc2ccccc2)cc1,inactive,7.76 µM (active),inactive,inactive,inactive,
N#CCc1ccc(Cl)cc1Cl,inactive,inactive,22.4 µM (active),inactive,inactive,
COc1ccccc1N1CCN(CCCCNC(=O)c2ccc(-c3ccc(C(C)=O)cc3)cc2)CC1,2.19 µM (active),inactive,inactive,3.79 µM (active),inactive,
CC(=O)Nc1ccc(C)cc1C,inactive,inactive,inactive,inactive,inactive,
CC(C)(C)CC(=O)OCC(=O)[C@@]1(O)CC[C@H]2[C@@H]3CCC4=CC(=O)C=C[C@]4(C)[C@H]3[C@@H](O)C[C@@]21C,38.9 µM (active),15.5 µM (active),,inactive,,
CCC1(CO)COCOC1,inactive,inactive,,inactive,inactive,
CC(=O)OCC[N+](C)(C)C,inactive,inactive,24.5 µM (active),inactive,inactive,
CCOc1ccc(Cc2nccc3cc(OCC)c(OCC)cc23)cc1OCC,,4.9 µM (active),inactive,,,7.76 µM (active)
O=Cc1c2ccccc2c(Cl)c2ccccc12,inactive,,1.38 µM (active),inactive,inactive,
CC(=O)[C@H]1[C@H](C#N)C[C@H]2[C@@H]3CC=C4C[C@@H](O)CC[C@]4(C)[C@H]3CC[C@@]21C,inactive,,,inactive,inactive,
CCCCCC[C@@H](O)C/C=C\CCCCCCCC(=O)O,inactive,,inactive,inactive,inactive,
c1cc(N(CC2CO2)CC2CO2)ccc1Cc1ccc(N(CC2CO2)CC2CO2)cc1 (stereo not drawn),inactive,17.8 µM (active),,inactive,12.6 µM (active),
CN1CCCC(n2nc(Cc3ccc(Cl)cc3)c3ccccc3c2=O)CC1 (stereo not drawn),1.1 µM (active),,inactive,,,
COC(=O)CCS,inactive,inactive,,inactive,inactive,
C=CC(=O)OCC1CC2CC1C1CCC(COC(=O)C=C)C21 (stereo not drawn),,17.8 µM (active),35.6 µM (active),,,5.03 µM (active)
O=C(CCc1ccc(O)cc1)c1c(O)cc(O)cc1O,,20.5 µM (active),36.4 µM (active),inactive,12.9 µM (active),40.8 µM (active)

Structure (SMILES),Potency [1],Potency [2],Potency [3],Potency [4],Potency [5],Potency [6]
Cc1ccc2c(Br)cc(Br)c(O)c2n1,inactive,,,inactive,inactive,
O=C(/C=C/c1ccc(O)c(O)c1)O[C@@H]1C[C@@](OC(=O)/C=C/c2ccc(O)c(O)c2)(C(=O)O)C[C@@H](O)[C@@H]1O,inactive,,,inactive,inactive,
CC(C)COCC(CN(Cc1ccccc1)c1ccccc1)N1CCCC1 (stereo not drawn),0.0692 µM (active),,inactive,,,
O=C1CCCCCCCCCCOCCCCO1,inactive,,35.6 µM (active),,39.9 µM (active),
C=C(C)C(=O)OCCOCCOC(=O)C(=C)C,inactive,,15.9 µM (active),inactive,inactive,
CCOc1ccccc1O[C@H](c1ccccc1)[C@H]1CNCCO1,,inactive,inactive,inactive,,inactive
O=C1c2ccccc2C(=O)C1(O)O,35.8 µM (active),,,inactive,inactive,
c1ccc(C[n+]2cccc3ccccc32)cc1,3.17 µM (active),,,inactive,inactive,
O=C(CCCN1CC=C(n2c(=O)[nH]c3ccccc32)CC1)c1ccc(F)cc1,2.45 µM (active),inactive,,,inactive,
CCC=CC#N,inactive,inactive,,inactive,inactive,
CCCCOc1ccc(OCCCN2CCOCC2)cc1,27.5 µM (active),,inactive,,inactive,
Nc1nnc(-c2ccc([N+](=O)[O-])o2)o1,39.9 µM (active),,,inactive,inactive,
CCCCCCCCN,,inactive,inactive,inactive,inactive,inactive
COc1ccccc1N1CCN(CC(O)COc2cccc3ccccc23)CC1 (stereo not drawn),1.55 µM (active),,,1.9 µM (active),inactive,
C[C@H]1C[C@H](O)c2ccsc2S1(=O)=O,inactive,inactive,,inactive,inactive,
CN(C)CCN1C(=O)c2ccccc2N(C)c2ccccc21,,inactive,inactive,inactive,inactive,inactive
CC(C)=CCC/C(C)=C/CC/C(C)=C/C(=O)OCC(=O)[C@@]1(O)CC[C@H]2[C@@H]3CCC4=CC(=O)C=C[C@]4(C)[C@H]3[C@@H](O)C[C@@]21C,,3.89 µM (active),inactive,inactive,,7.76 µM (active)
